Tests used:
Assay in all cases: DAPPL (digital affinity profiling via proximity ligation, sequencing); 10 mM Tris-HCl pH 7.5, 50 mM NaCl, 1 mM DTT, 4% glycerol, room temperature, 30 min; GST-TFs on glutathione beads, 16-mer random dsDNA library, 0.1% formaldehyde crosslink after washing; high values mean tight binding
[1] = molecular target: T1, FLI1 (Homo sapiens, UniProt Q01543 1-452); conditions: protein: recombinant; tags: N-terminal GST; dsDNA, one strand shown
T1 sequence: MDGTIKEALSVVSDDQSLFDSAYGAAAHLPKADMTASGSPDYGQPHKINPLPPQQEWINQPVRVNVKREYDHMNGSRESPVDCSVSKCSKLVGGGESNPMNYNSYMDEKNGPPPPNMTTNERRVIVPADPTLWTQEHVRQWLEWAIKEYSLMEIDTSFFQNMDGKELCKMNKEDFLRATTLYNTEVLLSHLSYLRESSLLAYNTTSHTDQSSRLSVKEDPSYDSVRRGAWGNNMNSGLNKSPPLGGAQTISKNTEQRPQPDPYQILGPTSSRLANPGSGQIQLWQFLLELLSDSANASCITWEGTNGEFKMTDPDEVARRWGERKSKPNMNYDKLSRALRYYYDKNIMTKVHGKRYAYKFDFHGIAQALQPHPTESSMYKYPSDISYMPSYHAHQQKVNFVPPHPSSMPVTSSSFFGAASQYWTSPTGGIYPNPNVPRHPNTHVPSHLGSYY
In short: (§1)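 In yeast, human transcription factors were expressed with a GST fusion, then pulled down on glutathione beads and given DNA barcodes. Pooled with a tag-only sample, they were exposed to 200 nmole of a 16-mer random double-stranded DNA library (Tris/NaCl/DTT/glycerol buffer, room temperature, 30 min), washed, crosslinked with 0.1% formaldehyde, proximity-ligated using BsaI/T4 ligase for 1 h at 37 °C, PCR-amplified and read on an Illumina NextSeq500. Each hexamer's frequency of reads for a factor, divided by the matching frequency for the tag-only sample, gives the binding signal.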

[2] = molecular target: T2, ELK1 (Homo sapiens, UniProt P19419 1-428); conditions: protein: recombinant; tags: N-terminal GST; dsDNA, one strand shown
T2 sequence: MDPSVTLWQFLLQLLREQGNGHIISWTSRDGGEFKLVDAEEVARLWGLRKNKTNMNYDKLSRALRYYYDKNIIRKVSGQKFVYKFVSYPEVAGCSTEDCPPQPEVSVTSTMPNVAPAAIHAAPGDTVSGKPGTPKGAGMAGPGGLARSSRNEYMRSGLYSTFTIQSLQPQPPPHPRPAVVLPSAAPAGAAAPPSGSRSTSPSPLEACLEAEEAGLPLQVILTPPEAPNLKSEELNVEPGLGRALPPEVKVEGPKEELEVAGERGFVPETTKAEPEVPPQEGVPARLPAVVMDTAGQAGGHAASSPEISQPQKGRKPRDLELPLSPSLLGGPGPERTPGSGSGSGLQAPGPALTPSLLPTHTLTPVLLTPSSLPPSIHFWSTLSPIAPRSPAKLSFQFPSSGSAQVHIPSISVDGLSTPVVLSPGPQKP
In short: as §1

[3] = molecular target: T3, GABPA (Homo sapiens, UniProt Q06546 1-454); conditions: protein: recombinant; tags: N-terminal GST; dsDNA, one strand shown
T3 sequence: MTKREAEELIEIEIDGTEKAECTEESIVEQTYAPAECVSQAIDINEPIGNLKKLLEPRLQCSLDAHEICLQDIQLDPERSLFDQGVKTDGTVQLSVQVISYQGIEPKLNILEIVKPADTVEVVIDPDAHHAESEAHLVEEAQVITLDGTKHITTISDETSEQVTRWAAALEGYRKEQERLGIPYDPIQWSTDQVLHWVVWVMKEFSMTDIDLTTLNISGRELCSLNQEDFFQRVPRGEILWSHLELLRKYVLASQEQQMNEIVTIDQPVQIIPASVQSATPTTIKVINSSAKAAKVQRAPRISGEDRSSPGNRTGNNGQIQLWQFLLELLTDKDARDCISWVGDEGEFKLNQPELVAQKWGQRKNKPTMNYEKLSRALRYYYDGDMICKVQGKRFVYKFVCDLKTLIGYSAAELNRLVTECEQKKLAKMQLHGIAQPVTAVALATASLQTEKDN
In short: as §1

[4] = molecular target: T4, ERG (Homo sapiens, UniProt P11308 1-479); conditions: protein: recombinant; tags: N-terminal GST; dsDNA, one strand shown
T4 sequence: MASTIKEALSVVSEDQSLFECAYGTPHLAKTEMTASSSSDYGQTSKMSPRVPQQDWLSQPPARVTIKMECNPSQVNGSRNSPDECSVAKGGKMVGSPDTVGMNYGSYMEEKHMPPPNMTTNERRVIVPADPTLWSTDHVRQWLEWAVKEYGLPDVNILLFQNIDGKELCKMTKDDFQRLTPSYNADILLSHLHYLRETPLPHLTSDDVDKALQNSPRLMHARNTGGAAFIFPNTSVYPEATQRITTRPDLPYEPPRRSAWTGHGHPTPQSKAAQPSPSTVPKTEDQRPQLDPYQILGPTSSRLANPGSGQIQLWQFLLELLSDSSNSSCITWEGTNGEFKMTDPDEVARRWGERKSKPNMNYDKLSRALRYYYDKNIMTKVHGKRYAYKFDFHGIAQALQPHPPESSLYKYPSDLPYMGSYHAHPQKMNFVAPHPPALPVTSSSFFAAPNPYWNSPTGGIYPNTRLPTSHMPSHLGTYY
In short: as §1

[5] = molecular target: ELF1 (Homo sapiens, UniProt P32519 1-619); conditions: protein: recombinant; tags: N-terminal GST; dsDNA, one strand shown
ELF1, sequence (P32519 whole entry): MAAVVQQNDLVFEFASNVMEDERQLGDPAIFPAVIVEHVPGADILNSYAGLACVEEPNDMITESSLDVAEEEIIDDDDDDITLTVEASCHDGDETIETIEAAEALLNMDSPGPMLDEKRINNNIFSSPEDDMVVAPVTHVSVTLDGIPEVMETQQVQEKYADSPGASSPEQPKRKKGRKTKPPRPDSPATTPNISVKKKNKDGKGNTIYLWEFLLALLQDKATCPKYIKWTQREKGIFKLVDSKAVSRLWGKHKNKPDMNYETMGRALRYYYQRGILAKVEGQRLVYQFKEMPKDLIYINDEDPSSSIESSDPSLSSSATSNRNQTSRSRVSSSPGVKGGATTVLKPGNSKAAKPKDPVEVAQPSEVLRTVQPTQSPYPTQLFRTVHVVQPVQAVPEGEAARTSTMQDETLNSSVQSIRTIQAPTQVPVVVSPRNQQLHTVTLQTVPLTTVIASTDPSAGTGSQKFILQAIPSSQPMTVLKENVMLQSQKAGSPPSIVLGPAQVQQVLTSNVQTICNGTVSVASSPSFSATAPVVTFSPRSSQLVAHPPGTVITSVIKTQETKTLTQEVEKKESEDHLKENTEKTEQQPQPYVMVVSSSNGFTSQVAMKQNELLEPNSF
In short: as §1

[6] = molecular target: T5, EHF (Homo sapiens, UniProt Q9NZC4 1-300); conditions: protein: recombinant; tags: N-terminal GST; dsDNA, one strand shown
T5 sequence: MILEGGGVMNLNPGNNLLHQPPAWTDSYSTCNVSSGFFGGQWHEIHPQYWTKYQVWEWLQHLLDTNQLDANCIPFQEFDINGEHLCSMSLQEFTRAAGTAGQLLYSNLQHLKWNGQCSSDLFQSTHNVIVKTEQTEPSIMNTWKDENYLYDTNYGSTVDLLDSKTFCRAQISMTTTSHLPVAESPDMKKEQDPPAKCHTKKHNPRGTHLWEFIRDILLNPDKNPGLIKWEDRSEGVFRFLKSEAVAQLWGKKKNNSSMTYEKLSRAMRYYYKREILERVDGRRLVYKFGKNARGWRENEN
In short: as §1

[7] = molecular target: SPI1 (Homo sapiens, UniProt P17947 1-270); conditions: protein: recombinant; tags: N-terminal GST; dsDNA, one strand shown
In short: as §1

[8] = molecular target: SPIB (Homo sapiens, UniProt Q01892 1-262); conditions: protein: recombinant; tags: N-terminal GST; dsDNA, one strand shown
SPIB, sequence (Q01892 whole entry): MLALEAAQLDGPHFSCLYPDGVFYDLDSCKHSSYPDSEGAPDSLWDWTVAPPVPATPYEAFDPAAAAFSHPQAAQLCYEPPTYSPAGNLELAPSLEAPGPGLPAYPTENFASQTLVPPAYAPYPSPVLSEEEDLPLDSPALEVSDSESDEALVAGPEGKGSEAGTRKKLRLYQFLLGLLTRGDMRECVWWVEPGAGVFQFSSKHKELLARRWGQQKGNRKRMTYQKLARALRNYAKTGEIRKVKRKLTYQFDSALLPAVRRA
In short: as §1

[9] = molecular target: T6, ELK3 (Homo sapiens, UniProt P41970 1-407); conditions: protein: recombinant; tags: N-terminal GST; dsDNA, one strand shown
T6 sequence: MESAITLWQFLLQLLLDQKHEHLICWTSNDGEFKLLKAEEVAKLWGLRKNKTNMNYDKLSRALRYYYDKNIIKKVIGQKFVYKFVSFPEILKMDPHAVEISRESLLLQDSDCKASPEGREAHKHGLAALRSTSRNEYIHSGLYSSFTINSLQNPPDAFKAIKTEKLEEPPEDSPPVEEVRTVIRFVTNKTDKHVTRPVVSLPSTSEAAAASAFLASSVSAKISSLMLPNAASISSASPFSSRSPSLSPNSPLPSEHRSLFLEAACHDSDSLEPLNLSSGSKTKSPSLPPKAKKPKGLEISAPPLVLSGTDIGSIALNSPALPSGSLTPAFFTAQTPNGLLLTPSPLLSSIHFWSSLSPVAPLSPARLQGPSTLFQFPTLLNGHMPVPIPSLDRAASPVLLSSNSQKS
In short: as §1

[10] = molecular target: T7, FEV (Homo sapiens, UniProt Q99581 1-238); conditions: protein: recombinant; tags: N-terminal GST; dsDNA, one strand shown
T7 sequence: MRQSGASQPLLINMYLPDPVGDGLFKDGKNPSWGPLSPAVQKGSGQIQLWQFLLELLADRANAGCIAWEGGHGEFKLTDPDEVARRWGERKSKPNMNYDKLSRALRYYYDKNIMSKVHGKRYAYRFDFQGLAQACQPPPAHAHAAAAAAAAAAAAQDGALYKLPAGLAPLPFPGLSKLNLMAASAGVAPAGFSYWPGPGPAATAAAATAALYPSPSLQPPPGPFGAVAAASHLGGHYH
In short: as §1

[11] = molecular target: ETV5 (Homo sapiens, UniProt P41161 1-510); conditions: protein: recombinant; tags: N-terminal GST; dsDNA, one strand shown
ETV5, sequence (P41161 whole entry): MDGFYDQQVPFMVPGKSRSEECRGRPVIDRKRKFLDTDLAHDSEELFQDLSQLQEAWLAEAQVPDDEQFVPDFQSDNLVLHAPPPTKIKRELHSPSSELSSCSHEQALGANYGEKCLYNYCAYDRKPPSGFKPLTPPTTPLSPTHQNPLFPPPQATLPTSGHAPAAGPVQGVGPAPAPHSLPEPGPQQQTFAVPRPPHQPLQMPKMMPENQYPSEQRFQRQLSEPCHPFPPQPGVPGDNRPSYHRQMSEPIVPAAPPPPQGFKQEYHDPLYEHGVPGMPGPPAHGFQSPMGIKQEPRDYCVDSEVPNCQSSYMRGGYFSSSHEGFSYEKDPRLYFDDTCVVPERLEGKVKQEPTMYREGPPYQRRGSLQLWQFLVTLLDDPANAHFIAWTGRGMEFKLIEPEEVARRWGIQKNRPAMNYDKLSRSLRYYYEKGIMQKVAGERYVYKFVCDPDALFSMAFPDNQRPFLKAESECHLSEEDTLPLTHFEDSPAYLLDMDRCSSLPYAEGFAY
In short: as §1

[12] = molecular target: HSF1 (Homo sapiens, UniProt Q00613 1-529); conditions: protein: recombinant; tags: N-terminal GST; chain copies: 3; dsDNA, one strand shown
HSF1, sequence (Q00613 whole entry): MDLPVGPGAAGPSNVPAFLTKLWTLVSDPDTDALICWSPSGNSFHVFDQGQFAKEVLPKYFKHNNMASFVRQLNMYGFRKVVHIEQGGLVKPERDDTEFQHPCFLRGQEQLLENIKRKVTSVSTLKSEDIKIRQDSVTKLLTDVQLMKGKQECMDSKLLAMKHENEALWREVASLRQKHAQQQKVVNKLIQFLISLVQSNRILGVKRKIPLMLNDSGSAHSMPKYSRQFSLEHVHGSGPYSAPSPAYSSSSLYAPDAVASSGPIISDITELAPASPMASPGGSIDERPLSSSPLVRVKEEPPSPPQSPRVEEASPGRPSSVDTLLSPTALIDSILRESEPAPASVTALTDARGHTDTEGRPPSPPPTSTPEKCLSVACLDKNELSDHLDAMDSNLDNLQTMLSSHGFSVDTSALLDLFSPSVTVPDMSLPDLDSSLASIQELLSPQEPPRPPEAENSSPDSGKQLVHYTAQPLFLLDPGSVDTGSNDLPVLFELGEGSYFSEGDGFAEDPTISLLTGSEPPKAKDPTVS
In short: as §1

[13] = molecular target: T8, SPIC (Homo sapiens, UniProt Q8N5J4 1-248); conditions: protein: recombinant; tags: N-terminal GST; dsDNA, one strand shown
T8 sequence: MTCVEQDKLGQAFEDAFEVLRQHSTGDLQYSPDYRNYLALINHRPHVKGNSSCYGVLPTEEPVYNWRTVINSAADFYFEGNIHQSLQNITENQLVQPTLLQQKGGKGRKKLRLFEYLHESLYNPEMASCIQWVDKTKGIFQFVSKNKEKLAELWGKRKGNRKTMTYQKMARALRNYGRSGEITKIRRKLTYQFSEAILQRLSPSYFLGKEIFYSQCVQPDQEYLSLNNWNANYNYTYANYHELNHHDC
In short: as §1

[14] = molecular target: ELF4 (Homo sapiens, UniProt Q99607 1-663); conditions: protein: recombinant; tags: N-terminal GST; dsDNA, one strand shown
ELF4, sequence (Q99607 whole entry): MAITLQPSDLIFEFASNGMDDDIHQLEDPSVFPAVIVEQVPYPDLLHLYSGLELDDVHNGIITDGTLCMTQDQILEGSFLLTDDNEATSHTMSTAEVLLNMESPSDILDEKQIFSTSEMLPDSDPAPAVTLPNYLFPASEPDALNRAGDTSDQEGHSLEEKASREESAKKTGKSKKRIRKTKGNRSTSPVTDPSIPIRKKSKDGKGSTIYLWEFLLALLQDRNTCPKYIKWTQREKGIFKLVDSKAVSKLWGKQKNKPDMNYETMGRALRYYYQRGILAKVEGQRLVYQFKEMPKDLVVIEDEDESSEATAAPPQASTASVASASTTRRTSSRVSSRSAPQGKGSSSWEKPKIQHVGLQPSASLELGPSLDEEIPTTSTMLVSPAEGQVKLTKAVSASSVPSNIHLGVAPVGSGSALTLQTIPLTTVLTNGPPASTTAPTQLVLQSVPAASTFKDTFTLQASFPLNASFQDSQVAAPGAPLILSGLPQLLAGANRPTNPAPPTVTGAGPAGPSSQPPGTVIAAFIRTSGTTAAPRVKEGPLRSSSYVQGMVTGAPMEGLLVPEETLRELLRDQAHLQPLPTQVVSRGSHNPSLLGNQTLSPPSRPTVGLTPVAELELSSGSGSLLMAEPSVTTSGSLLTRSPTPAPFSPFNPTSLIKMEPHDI
In short: as §1

[15] = molecular target: T9, ELK4 (Homo sapiens, UniProt P28324-2 1-405); conditions: protein: recombinant; tags: N-terminal GST; dsDNA, one strand shown
T9 sequence: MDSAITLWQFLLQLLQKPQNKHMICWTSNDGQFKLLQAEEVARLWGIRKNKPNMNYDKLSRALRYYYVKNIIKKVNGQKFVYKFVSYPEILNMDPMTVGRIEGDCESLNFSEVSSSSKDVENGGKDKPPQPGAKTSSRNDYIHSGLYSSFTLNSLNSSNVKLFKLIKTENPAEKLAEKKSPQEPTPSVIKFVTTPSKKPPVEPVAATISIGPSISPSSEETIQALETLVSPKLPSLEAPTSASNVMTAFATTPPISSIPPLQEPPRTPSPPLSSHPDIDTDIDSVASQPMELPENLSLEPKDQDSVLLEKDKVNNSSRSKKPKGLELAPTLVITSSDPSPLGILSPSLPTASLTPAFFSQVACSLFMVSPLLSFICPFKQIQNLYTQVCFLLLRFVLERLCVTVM
In short: as §1

[16] = molecular target: T10, ETV2 (Homo sapiens, UniProt O00321 1-342); conditions: protein: recombinant; tags: N-terminal GST; dsDNA, one strand shown
T10 sequence: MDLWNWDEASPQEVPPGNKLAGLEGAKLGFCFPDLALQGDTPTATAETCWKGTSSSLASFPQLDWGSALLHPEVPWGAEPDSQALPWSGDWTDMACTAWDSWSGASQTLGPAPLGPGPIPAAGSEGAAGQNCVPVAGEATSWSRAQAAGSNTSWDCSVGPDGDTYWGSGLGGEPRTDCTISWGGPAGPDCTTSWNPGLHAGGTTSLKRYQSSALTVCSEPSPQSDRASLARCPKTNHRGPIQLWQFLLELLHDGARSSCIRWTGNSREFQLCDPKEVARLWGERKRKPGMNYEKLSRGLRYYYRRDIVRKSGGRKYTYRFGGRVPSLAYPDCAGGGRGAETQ
In short: as §1

[17] = molecular target: T11, ELF3 (Homo sapiens, UniProt P78545 1-371); conditions: protein: recombinant; tags: N-terminal GST; dsDNA, one strand shown
T11 sequence: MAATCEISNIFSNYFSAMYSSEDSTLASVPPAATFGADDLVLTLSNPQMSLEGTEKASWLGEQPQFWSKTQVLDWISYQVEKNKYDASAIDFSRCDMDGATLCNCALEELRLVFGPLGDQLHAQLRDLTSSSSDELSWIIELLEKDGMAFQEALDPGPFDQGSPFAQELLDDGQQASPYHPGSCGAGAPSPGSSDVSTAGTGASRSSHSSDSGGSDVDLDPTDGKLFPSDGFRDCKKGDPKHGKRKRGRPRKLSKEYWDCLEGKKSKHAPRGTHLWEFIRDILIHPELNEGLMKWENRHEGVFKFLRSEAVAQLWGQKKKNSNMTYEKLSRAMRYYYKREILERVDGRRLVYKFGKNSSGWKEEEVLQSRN
In short: as §1

[18] = molecular target: CRX (Homo sapiens, UniProt O43186 1-299); conditions: protein: recombinant; tags: N-terminal GST; dsDNA, one strand shown
CRX, sequence (O43186 whole entry): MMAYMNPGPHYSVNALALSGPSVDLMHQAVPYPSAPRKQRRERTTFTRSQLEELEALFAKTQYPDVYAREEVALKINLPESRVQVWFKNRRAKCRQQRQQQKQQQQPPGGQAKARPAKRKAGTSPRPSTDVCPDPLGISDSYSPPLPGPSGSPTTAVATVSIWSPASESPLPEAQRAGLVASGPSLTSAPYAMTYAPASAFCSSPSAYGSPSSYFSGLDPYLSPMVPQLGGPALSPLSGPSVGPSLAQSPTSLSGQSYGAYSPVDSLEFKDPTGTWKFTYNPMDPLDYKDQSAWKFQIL
In short: as §1

[19] = molecular target: ETV1 (Homo sapiens, UniProt P50549 1-477); conditions: protein: recombinant; tags: N-terminal GST; dsDNA, one strand shown
ETV1, sequence (P50549 whole entry): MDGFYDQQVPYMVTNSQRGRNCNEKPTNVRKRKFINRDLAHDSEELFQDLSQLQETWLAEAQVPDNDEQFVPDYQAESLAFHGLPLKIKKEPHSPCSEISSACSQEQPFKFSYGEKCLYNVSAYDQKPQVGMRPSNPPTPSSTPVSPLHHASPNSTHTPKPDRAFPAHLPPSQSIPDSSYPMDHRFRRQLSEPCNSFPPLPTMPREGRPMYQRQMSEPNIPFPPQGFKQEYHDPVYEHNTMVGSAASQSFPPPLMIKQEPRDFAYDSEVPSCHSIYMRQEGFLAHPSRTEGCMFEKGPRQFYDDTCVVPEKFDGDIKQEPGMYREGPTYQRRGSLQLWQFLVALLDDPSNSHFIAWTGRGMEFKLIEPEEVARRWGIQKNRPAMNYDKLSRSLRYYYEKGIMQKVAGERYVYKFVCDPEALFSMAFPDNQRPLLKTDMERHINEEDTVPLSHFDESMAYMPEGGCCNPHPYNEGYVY
In short: as §1

Sequence: ATTTCC
- binding signal [1]: 3.94 fold enrichment (6-mer frequency, TF over GST control)
- binding signal [2]: 3.9 fold enrichment (6-mer frequency, TF over GST control)
- binding signal [3]: 3.59 fold enrichment (6-mer frequency, TF over GST control)
- binding signal [4]: 5.18 fold enrichment (6-mer frequency, TF over GST control)
- binding signal [5]: 3.51 fold enrichment (6-mer frequency, TF over GST control)
- binding signal [6]: 4.16 fold enrichment (6-mer frequency, TF over GST control)
- binding signal [7]: 3.71 fold enrichment (6-mer frequency, TF over GST control)
- binding signal [8]: 4.18 fold enrichment (6-mer frequency, TF over GST control)
- binding signal [9]: 4.09 fold enrichment (6-mer frequency, TF over GST control)
- binding signal [10]: 6.05 fold enrichment (6-mer frequency, TF over GST control)
- binding signal [11]: 4.48 fold enrichment (6-mer frequency, TF over GST control)
- binding signal [12]: 1.66 fold enrichment (6-mer frequency, TF over GST control)
- binding signal [13]: 4.21 fold enrichment (6-mer frequency, TF over GST control)
- binding signal [14]: 3.62 fold enrichment (6-mer frequency, TF over GST control)
- binding signal [15]: 3.35 fold enrichment (6-mer frequency, TF over GST control)
- binding signal [16]: 4 fold enrichment (6-mer frequency, TF over GST control)
- binding signal [17]: 3.48 fold enrichment (6-mer frequency, TF over GST control)
- binding signal [18]: 1.5 fold enrichment (6-mer frequency, TF over GST control)
- binding signal [19]: 4.04 fold enrichment (6-mer frequency, TF over GST control)

From paper PMC7862700, “An all-to-all approach to the identification of sequence-specific readers for epigenetic DNA modifications on cytosine”
